Cruzain noTriton: blocks cruzain activity in detergent-free assay; P25779; purified cruzain, Z-FR-AMC fluorescence, no detergent; Potency, µM, without a hit: max response, negative = inhibition, hits mostly inhibitors; actives 2.3% (n = 200,000); AID 1476;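 further: plate controls were enzyme without inhibitor for no effect and buffer without enzyme for full effect; nearly all actives have a fitted effect of over 40% in size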
Target sequence (P25779 123-467 limits assumed): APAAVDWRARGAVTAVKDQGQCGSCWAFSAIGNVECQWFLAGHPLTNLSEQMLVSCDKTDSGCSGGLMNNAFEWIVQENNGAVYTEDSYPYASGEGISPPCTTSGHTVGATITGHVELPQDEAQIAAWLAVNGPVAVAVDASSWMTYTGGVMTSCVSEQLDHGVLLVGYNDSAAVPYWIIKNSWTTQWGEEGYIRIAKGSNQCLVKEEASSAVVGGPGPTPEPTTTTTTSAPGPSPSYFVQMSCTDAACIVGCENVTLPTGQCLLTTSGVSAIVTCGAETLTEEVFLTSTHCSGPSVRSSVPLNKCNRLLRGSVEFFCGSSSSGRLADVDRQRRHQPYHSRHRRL
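Purified cruzain at 1.5 nM, pre-incubated 15 min with compound at room temperature in 100 mM sodium acetate pH 5.5, 5 mM DTT, 0.00005% Triton X-100. Reaction started with 2 uM Z-FR-AMC; AMC fluorescence increase over 60 s gives rate.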
Cruzain Triton: inhibitors of Trypanosoma cruzi cruzain with detergent. Potency, µM, for the others: max response, negative = inhibition, hits mostly inhibitors. P25779. actives 0.43% (n = 200,000). purified cruzain, Z-FR-AMC fluorescence, 0.01% Triton;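 further: plate controls were neutral wells for no effect and buffer without enzyme for full effect; nearly all actives have a fitted effect of over 40% in size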
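Detergent-containing run (0.01% Triton X-100) in acetate buffer pH 5.5 with 5 mM DTT: enzyme at 1.5 nM final, 15 min compound preincubation at room temperature, then 2 uM Z-FR-AMC substrate. Activity taken as 60 s fluorescence increase at 360/450 nm.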
An asterisk follows results filed as active; ? = inconclusive; ! = not active in a repeat. A selection: hits, their analogues and other compounds. The true share with any hit is near 2.5%. The call rests on the fitted dose curve; in most records, active means well fitted curve in the direction sought with a large enough effect; inconclusive means small, poorly fitted or top-dose-only effect, or another doubt; inactive means no such curve, though single readings can be large; an effect the other way counts as inactive or inconclusive. Potency means the concentration at half of the fitted maximal effect.

SMILES	Cruzain noTriton	Cruzain Triton
Cc1cccc(NS(=O)(=O)c2ccc3c(c2)Cc2cc(S(=O)(=O)Nc4cccc(C)c4C)ccc2-3)c1C	3.98µM*	0.6%
Cc1ccc(-c2nnc(NCc3nc4ccccc4[nH]3)c3ccccc23)cc1S(=O)(=O)N1CCCCC1	12.6µM*	-1.9%
Cc1ccc(C)c(N2CCN(C(=O)Nc3cn(CC(C)C)c(=O)c4ccccc34)CC2)c1	20.2%	-8.2%
O=C(NCCc1ccc(Cl)cc1)C1CCN(S(=O)(=O)c2ccc3[nH]ccc3c2)CC1	?	-5.1%
Cc1ccc(-c2c(C)cc3oc(=O)cc(-c4ccccc4)c3c2C)cc1	?	2.9%
O=C(O)CSc1nnnn1-c1ccc2c(c1)OCCO2	-4.8%	-7.7%
COc1cccc(OCc2nnc(SCC(=O)N3c4ccccc4Sc4ccc(Cl)cc43)o2)c1	?	-4.2%
O=C(COC(=O)[C@H](Cc1ccccc1)NC(=O)c1ccco1)NC(c1ccccc1)c1ccccc1	5.0%	-6.5%
COc1ccc(C2CC(=O)c3cc(-c4nc(-c5cccc([N+](=O)[O-])c5)cs4)c(=O)n(-c4ccc(F)cc4)c3C2)cc1 (stereo unspecified)	1µM*	-3.0%
COc1cccc(/C=C2/SC(=S)N(CC(=O)Nc3nnc(C)s3)C2=O)c1	-22.7%	-9.1%
Nc1c(S(=O)(=O)O)cc(S(=O)(=O)O)c2ccc(N=Nc3ccccc3)c(O)c12	-7.1%	-0.2%
CCOC(=O)N1CCc2c(sc3c2c(=O)n(CCc2ccccc2)c(=O)n3CC(=O)Nc2ccc(C)cc2)C1	3.7%	-0.5%
Cc1ccc(NS(=O)(=O)c2cccc(C(=O)N/N=C/c3c(C)nn(-c4ccccc4)c3N3CCCC3)c2)c(C)c1	31.6µM*	-2.1%
Cc1ccc(-n2nnnc2SCC(=O)Nc2ccc3c(c2)OCCO3)cc1C	-4.7%	-5.0%
O=C(C#Cc1cccc([N+](=O)[O-])c1)c1ccccc1	-21.2%	8.91µM*
C[N+](C)(C)CC(=O)N/N=C\c1c(O)ccc2ccccc12	3.5%	3.1%
CC1CCN(S(=O)(=O)c2ccc3nc(Nc4ccc(C#N)cc4)ccc3c2)CC1	31.6µM*	-5.7%
Cc1cc(C(=O)CSc2nnnn2C)c(C)n1CCc1ccc(F)cc1	25.1µM*	6.2%
Cc1ccccc1Nc1oc(-c2ccccc2)nc1-c1ccccc1	-9.4%	0.4%
CN1C(=O)/C(=N/OC(=O)c2ccccc2)c2ccccc21	6.31µM*	4.47µM*
CC1CCN(S(=O)(=O)c2ccc3nc(Nc4cccc(C(F)(F)F)c4)ccc3c2)CC1	?	0.1%
O=C(Nc1ccc(N2CCCCC2)c(Cl)c1)c1ccc(N2CCOCC2)c([N+](=O)[O-])c1	-0.9%	-2.6%
COc1ccc(COc2cc(-c3cccc(OC)c3)nc3ccc(NC(=O)c4ccc(N(C)C)cc4)cc23)cc1	6.31µM*	-2.5%
Cc1cc(NC(=O)COC(=O)c2cc3c(s2)CCC(C)C3)no1 (stereo unspecified)	31.6µM*	1.7%
COc1ccc(Oc2ncc3nc(-c4ccc(OC)cc4)c(=O)n(C4CC4)c3n2)cc1	0.2%	0.4%
SMILES	Cruzain noTriton	Cruzain Triton
COC(=O)c1cc2c(cc1NC(=O)c1cnn(-c3ccccc3)c1-n1cccc1)OCO2	-5.0%	-1.9%
Clc1ccc(Oc2ncnc3oc(-c4ccccc4)cc23)cc1	20µM*	-0.6%
CC(=O)N1CC[n+]2c(-c3ccc(Cl)cc3)csc21	-15.9%	?
Nc1ccc(N=Nc2ccccc2)c(N)n1	20µM*!	-3.4%
O=C(CNC(=O)c1ccc(Cl)cc1Cl)OCC(=O)c1ccc2c(c1)OCCO2	3.16µM*	3.16µM*
CCOc1ccc(-c2nnc(SCC(=O)Nc3ccc(C)cc3Cl)o2)cc1	?	28.2µM*
COc1ccc(S(=O)(=O)N2CCCCC2)cc1	4.8%	-2.0%
CC1Cc2ccccc2N1C(=O)CSc1nnc2c(n1)[nH]c1ccccc12 (stereo unspecified)	0.6%	-0.5%
CCN(CC)CC(=O)Nc1nc(-c2ccc(Cl)cc2)cs1	-9.8%	-6.1%
Cc1ccc(CNC(=O)Cc2ccc(NC(=O)N3CCSc4ncccc43)cc2)cc1	-10.1%	-11.0%
CCc1cc2c(=O)c(-c3cnn(-c4ccccc4)c3)c(C)oc2cc1OCC(=O)Nc1ccc(F)c(F)c1	25.1µM*	-0.7%
Cc1c2cnn(-c3ccccc3)c(=O)c2c(C)n1CC(=O)NCc1ccccc1Br	8.9%	-4.1%
CCOC(=O)c1c(NC(=O)/C=C/c2ccc(C)cc2)sc2c1CCCC2	-3.0%	-1.3%
O=C1OC2(c3cc(Br)c(O)c(Br)c3Oc3c2cc(Br)c(O)c3Br)c2c(Cl)c(Cl)c(Cl)c(Cl)c21	?	15.8µM*
S=C(c1ccc(-c2cc(Cl)ccc2Cl)o1)N1CCOCC1	-10.9%	-14.8%
CCc1nnc(N/N=C/c2c(Cl)cccc2Cl)n1N	-7.0%	-2.8%
Cc1ccc(CNc2nc(-c3ccco3)nn2S(=O)(=O)c2ccc3ccccc3c2)cc1	?	-3.0%
CCN(CC)c1ccc(NC(=O)CN2CCN(S(=O)(=O)c3ccc(C(C)C)cc3)CC2)cc1	-1.7%	2.3%
Cc1ccc(-n2c(C)cc(/C=c3/sc4nc5ccccc5n4c3=O)c2C)cc1	10µM*	0.5%
CC[n+]1c(/C=C/N(C)c2ccccc2)sc2ccc(Cl)cc21	-15.5%	-9.9%
O=C(CC1N=C2c3ccccc3N=C(SCc3cccc(F)c3)N2C1=O)NCc1ccc2c(c1)OCO2 (stereo unspecified)	2.9%	-5.1%
CC(C)[C@H](NC(=O)OC(C)(C)C)c1nnc(S(=O)(=O)Cc2c(F)cccc2Cl)o1	5.01µM*	3.55µM*
COc1ccc2c(c1)c1c(c(=O)n(-c3ccc(C)cc3)c(=O)n1CC(=O)c1ccc(Cl)cc1)n2C	-9.0%	-0.7%
Nc1c(-c2nc(-c3cccs3)no2)nnn1-c1ccc(Cl)cc1	-1.4%	-1.2%
Cc1ccc(NC(=O)CSc2nc3ccc(NC(=O)c4cccs4)cc3s2)c(C)c1	?	-7.2%
SMILES	Cruzain noTriton	Cruzain Triton
Cc1c(CC=C(Cl)Cl)c(=O)[nH]c2c(C)cccc12	2.51µM*	0.0%
Cc1nc2sccn2c(=O)c1S(=O)(=O)Nc1cc(C(F)(F)F)ccc1Cl	-3.1%	-5.2%
CC(=O)c1nnn(-c2nc(N)nc(N(c3ccccc3)c3ccccc3)n2)c1C	?	-4.5%
COc1cc(C)ccc1OCCOc1c(Cl)cc(Cl)cc1Cl	-0.8%	-1.4%
CSc1nc(N(C)CCO)c2sc3nc(-c4ccco4)c4c(c3c2n1)CCC4	-24.8%	8.91µM*
FB(F)F	-0.9%	2.6%
CC1=NN(C(N)=S)C(=O)C1N=Nc1ccccc1C (stereo unspecified)	25.1µM*	?
OC(c1ccccc1)c1nc2ccccc2n1Cc1c(F)cccc1Cl (stereo unspecified)	3.1%	-6.8%
CCOc1ccc(/C=C/c2nc(C#N)c(N3CCCCCC3)o2)cc1	-20.7%	-2.6%

Source: PubChem
